system: PXR homodimer (NR concentration 270 nM); assay: PBM binding z-score (relative to random genomic background probes); higher = stronger binding; sequences stand for … in GC…GCGATTGACAGCGTAGAATGAAGG
Outline: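 Regression normalization was applied to scanned fluorescence from custom Agilent 4×180K protein-binding microarrays. Before scanning, arrays were incubated 1 h with ligand-free nuclear receptor dimers, and binding was detected with antibodies against each partner (one per run). Binding z-scores use the random background probes as reference.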

Row | Sequence | PBM binding z-score
1 | TCTCGGAGGACACGAAAGGCCAGAGCTCGACATC | -0.472
2 | TGTCAAAGTTCAAAGGTAACGGAAGTATCCACAC | 3.74
3 | GCTGCTAGATCAGGTTGGTCAGCTAACGGGTACG | -0.557
4 | TCATATAGGTAAATCCTAGGTGAAAGTCCGATCT | 0.175
5 | GCTTACGGGTCAAAGGCTATAGCATGAATAGAAT | 0.0124
6 | TCAAGTAGGTTAGGGGCATTCAGAATGGCGTCGA | 0.86
7 | ATCTCAAGGTAACAAGTTCAGTGAAAGAGAGGAC | 2.27
8 | CCGACTGGGGCAGAAAGGTTACTATACCATCCGG | -0.207
9 | CTCGAAAGGTCGTGCTCAGGTGCGTATACCAAAC | 0.43
10 | CCGACTGGGGCATAAGGGTACCATAAGCCAGCCC | -0.387
11 | TGTCAAAGTTGAAAGGTAACGTAAGTATCCACAC | 0.066
12 | TCGAGTAGGTAAGGGGCATTCAGAATGGCGTCGA | -0.537
13 | CCTACTGGGCCATTCAGAGGTCATTGGTCATATG | 2.34
14 | CAAACTAGGTCAAAGTCAAAGTCGGTTTGTGCCA | -0.171
15 | CAAACTAGGTCAAGAGGTCAACGTCCGCTTCCCG | 1.76
16 | CATACAGGGTCAGCTAGGCCAGAGTCGGGACGGC | -0.0453
17 | GCTTGTATATCAAGGTTAAGAAAGACTAAGCTAA | -0.223
18 | ATATGTAGGTTAGCGGGTCATTCAGTTTGCGCAT | 5.07
19 | CGTCCAAGGTCGATGCTAGGTCAGTGAAAGCATT | 0.704
20 | GCAGACAGGTGAAACGCAGGTTACTCAGGGTGGC | -0.507
21 | CGTCCAAGGTCATAGTAGGTCAGTGAAGACAGAT | 2.73
22 | ATCTCTAGGTAAGACTCAGTTCTGTGAAGAACGC | 0.287

Reference: the supplement of paper PMC6555819
